PostGolgi ctrl = yeast control strain growth, post-Golgi counter-screen. efflux-deficient yeast background strain, growth absorbance A615, 16 h. inhibition, % at 10 µM. hit rate 5% among 98,000
CYP2C19 act = increases human CYP2C19 enzyme activity. P33261. recombinant CYP2C19, luciferin-H EGE luminescence; hits give high values; 0 = fully inhibited enzyme, 1 = untreated enzyme. activation factor at 5 µM. 96,000 tested, under 10 active. AID 1025;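 active means activation factor of at least 2 at 5 µM in the primary screen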;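 further: 0 = wells with 2.5 mM tranylcypromine and 1 = vehicle-only wells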
CYP2C9 act = increases human cytochrome P450 2C9 activity | P11712 | recombinant CYP2C9, luciferin-H conversion, luminescence; hits give high values; factor 1 = untreated enzyme, 0 = blocked | activation factor at 5 µM | hit rate 1.4% among 96,000;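 active means activation factor of 2 or more for CYP2C9 at a 5 µM dose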;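 further: 0 = sulfaphenazole-blocked wells and 1 = vehicle-only wells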
Target sequence (P11712 whole entry, looked up): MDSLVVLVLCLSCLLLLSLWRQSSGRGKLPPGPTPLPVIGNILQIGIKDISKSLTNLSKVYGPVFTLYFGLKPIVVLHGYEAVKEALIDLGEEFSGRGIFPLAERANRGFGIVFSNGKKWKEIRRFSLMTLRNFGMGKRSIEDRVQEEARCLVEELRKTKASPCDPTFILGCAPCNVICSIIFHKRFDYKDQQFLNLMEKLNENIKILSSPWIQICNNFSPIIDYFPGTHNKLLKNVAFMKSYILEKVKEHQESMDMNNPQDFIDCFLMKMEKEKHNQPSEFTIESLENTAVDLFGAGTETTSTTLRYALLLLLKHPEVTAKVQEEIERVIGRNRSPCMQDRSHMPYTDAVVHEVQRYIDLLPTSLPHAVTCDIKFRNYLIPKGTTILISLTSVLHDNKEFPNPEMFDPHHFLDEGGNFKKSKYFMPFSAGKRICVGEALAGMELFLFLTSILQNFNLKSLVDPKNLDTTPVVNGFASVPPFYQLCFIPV
PostGolgi yeast = growth inhibition of a yeast mutant, post-Golgi transport screen. post-Golgi transport phenotypic cell assay. inhibition, % at 10 µM. hit rate 0.9% among 98,000. AID 739;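 further: yeast cells grown in 1536-well plates; yeast grown about 18 h at 30C before absorbance read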
CYP2C9 inh = blocks human cytochrome P450 2C9. inhibition, % at 5 µM. CYP2C9 Supersomes, luciferin-H conversion, luminescence. AID 777. hit rate 20% among 96,000;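 active means blocking of liver enzyme CYP2C9 beyond about 50% at 5 µM, limit read from the data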
CYP2C19 inh = inhibitors of human CYP2C19; P33261; CYP2C19 Supersomes, luciferin-H EGE luminescence, 30 min; inhibition, % at 5 µM; hit rate 21% among 96,000;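 active means CYP2C19 inhibition above a set limit at 5 µM in the primary screen, cut at about 50% in these data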;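 further: plate controls were negative control wells for no effect and 2.5 mM tranylcypromine positive control for full effect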
Active calls of the source: *; nt = not tested or not shown. This is a sample that favours compounds with a hit; in the whole collection about 32% have one here. Unless noted, no stated cut-off is given here; in the data, active means inhibition above about 30%; inactive means the rest.

SMILES	PostGolgi ctrl	CYP2C19 act	CYP2C9 act	PostGolgi yeast	CYP2C9 inh	CYP2C19 inh
CCCNC(=O)c1cccc(C(F)(F)F)c1	5.3	0.9	1	2.8	-1.4	10.1
O=C(Nc1ccc2c(c1)C(=O)N(C1CCCCC1)C2=O)C1CCCO1 (stereo unspecified)	6.8	0.6	0.3	0.0	72.2*	43.9
Cc1cc(C(=O)O)c(C)n1-c1ccccc1	1.2	0.8	0.4	-3.9	64.6*	21.8
O=C(OCC(=O)N1CCCCC1)c1cc2ccccc2cc1O	16.4	0.2	1.1	-5.6	-5.2	75.9*
Cc1ccc(NC(=O)CSc2nnc(-c3ccccc3Br)o2)cc1C	14.7	0.5	0.3	0.3	73.3*	50.6*
O=C(NCc1ccco1)C(c1ccc(F)cc1)N(CC1CCCO1)C(=O)Cn1nnc2ccccc21 (stereo unspecified)	-9.8	0.7	0.7	-7.2	27.6	33.1
CCCn1nnnc1-c1ccc(Cl)cc1	-0.5	0.8	1	-1.1	-0.9	21.7
CCCc1nc(N)c(C#N)c(N)c1C#N	-2.5	1	1	0.5	-0.7	-2.8
Cc1cc(C)nc(Nc2n[nH]c(-c3ccc(N)cc3)n2)n1	8.8	1	1.2	7.3	-15.5	-3.6
COc1cccc(N2CCN(C(=O)CCn3c(=S)[nH]c4cc5c(cc4c3=O)OCO5)CC2)c1	4.3	1	0.7	0.5	31.8	-0.7
COc1cc(-c2nn3c(-c4cccnc4)nnc3s2)cc(OC)c1OC	12.0	0.3	0.6	2.5	40.4	65.6*
Cc1cc(C(=O)OCC(=O)N2C(C)CCCC2C)c(C)o1 (stereo unspecified)	-4.7	nt	nt	-1.8	nt	nt
CCOCCn1c(CN(Cc2ccccc2)Cc2ccccc2)nc2c1c(=O)[nH]c(=O)n2C	15.2	0.9	0.6	-0.3	43.9	7.1
FC(F)(F)c1cc(C(F)(F)F)n2nc(-c3sccc3-n3cccc3)cc2n1	-6.4	0.7	0.9	0.5	11.3	25.7
CC(C)=CC(=O)NCc1c(Cl)cccc1-n1cccc1	9.0	0.9	0.8	-5.8	20.6	10.1
Cc1cc2oc(=O)cc(CN3CCN(S(=O)(=O)c4ccc5c(c4)OCCO5)CC3)c2cc1C	26.2	0.4	0.2	2.5	83.7*	58.2*
COC(=O)c1[nH]c2ccccc2c1NC(=O)CN1CCC(C(N)=O)(N2CCCCC2)CC1	4.3	0.8	0.5	9.3	48.6	17.7
CCOC(=O)c1nnn(-c2nonc2N)c1C	8.3	0.8	1.1	-6.8	-10.6	15.4
O=C(Nc1ccccc1N1CCN(C(=O)c2ccccc2)CC1)c1cc2ccccc2o1	36.2*	0	0	-3.6	95.6*	96.9*
Cc1ccc(C(=O)Nc2sc3c(c2C(=O)NCc2ccco2)CCCC3)cc1	-0.1	0.9	0.3	2.2	65.1*	8.5
O=C(CCN1C(=O)c2ccccc2C1=O)Nc1sc2c(c1C(=O)NCc1ccco1)CCCC2	-1.8	0.2	0.1	15.8	92.1*	75.9*
COc1ccc(NC(=O)CC2C(=O)N(c3cccc(OC)c3)C(=O)N2CCC(C)C)cc1 (stereo unspecified)	4.5	0.3	0.4	6.4	62.4*	65.5*
COc1ccc(Nc2ncc(C(=O)N3CCN(c4ccc(F)cc4)CC3)c3ccccc23)cc1	28.1	0.4	0.3	6.4	66.5*	61.1*
O=C(c1ccco1)N1CCN=C1SCc1cccnc1	-2.1	0.9	1.1	30.1*	-7.3	12.4
CC(=O)c1ccc(OCCCC(=O)NCC(c2ccco2)N(C)C)cc1 (stereo unspecified)	-3.6	0.2	0.4	-4.5	62.7*	80.8*
SMILES	PostGolgi ctrl	CYP2C19 act	CYP2C9 act	PostGolgi yeast	CYP2C9 inh	CYP2C19 inh
O=C(NN1c2ccccc2CCc2ccccc21)c1ccccc1Br	16.2	0.7	0.8	-5.1	20.0	26.4
CC(=O)c1cccc(NC(=O)c2nccnc2C(=O)O)c1	17.2	1	0.9	-0.8	6.9	-1.6
COc1ccccc1NC(=S)NCCc1c[nH]c2ccccc12	-3.9	0.1	2.4*	1.8	-135.0	85.7*
CN(C)c1nc(C(N)=O)nc(N2CCOCC2)n1	10.7	1	1	9.6	4.5	-1.5
Cc1ccccc1OCC(=O)Nc1cccc(N(C)S(C)(=O)=O)c1	11.9	0.3	0.2	4.4	78.6*	68.8*
Cc1cc(N2CCN(C3CCCC3)CC2)n2ncc(-c3ccccc3)c2n1	nt	0.3	0.2	nt	76.0*	71.8*
CCOc1ccc(N(CC(=O)NC(C)CC)S(C)(=O)=O)cc1 (stereo unspecified)	2.2	0.4	0.7	12.7	30.4	64.8*
Nc1nc(CSc2nnnn2-c2ccccc2)nc(N2CCCc3ccccc32)n1	56.9*	nt	nt	4.2	nt	nt
Cc1cccc(NC(=O)CSc2nnc(-c3ccc(S(=O)(=O)N4CCOCC4)cc3)n2C)c1	6.9	0	0.5	13.3	51.6*	99.4*
Cn1nc(OC(=O)Nc2ccc(Cl)cc2)cc1C(F)(F)F	-0.9	0.8	0.7	19.7	30.1	19.6
COc1ccc(-n2cc(C(=O)c3cc4ccccc4oc3=O)c(C(C)=O)n2)cc1	-0.1	1.1	1	-0.2	-4.5	-14.2
CC(=O)Oc1ccc(N(C(C)=O)S(=O)(=O)c2cccs2)c2ccccc12	-4.4	0.1	0.5	8.2	49.0	88.5*
COC(=O)c1cc(C(=O)OC)cc(-n2c(C)cc(C(=O)CC#N)c2C)c1	-3.5	0.7	0.3	2.6	69.3*	33.8
Cc1ccc(C)c(N2CCN(C(=O)CCCn3c(=S)[nH]c4cc5c(cc4c3=O)OCO5)CC2)c1	26.9	0.5	0.2	-0.2	77.1*	54.5*
Cc1snc(SCC(=O)c2ccc(Cl)cc2)c1C#N	13.1	0.6	0.7	1.8	27.9	41.9
COc1ccc(C(=O)COC(=O)[C@H](C)Nc2ccc(C(F)(F)F)cc2[N+](=O)[O-])c(OC)c1	-1.8	1	0.8	-3.2	24.1	0.9
CC(C)c1ccc(C2CC(=O)N3CN(Cc4ccco4)CSC3=C2C#N)cc1 (stereo unspecified)	-0.5	0.7	0.3	6.3	72.7*	28.2
CCc1ccc(OC)c(S(=O)(=O)NCCOc2ccccc2)c1	14.9	0.2	0.8	-0.2	15.4	75.2*
CC(C)N(Cc1nc(-c2ccccc2)no1)S(=O)(=O)c1ccccc1	15.5	0.4	0.3	-3.8	67.5*	58.4*
O=C(Nc1ccc(SC(F)F)cc1)C1=COCCO1	-0.3	1	1.1	-1.1	-8.6	3.5
O=C1c2cccnc2C(Nc2ccc(S(=O)(=O)N3CCCCC3)cc2)N1Cc1ccccc1 (stereo unspecified)	3.0	0.9	0.7	-2.6	32.7	12.9
O=C(OCC(=O)N1CCCC1)c1cncc(Br)c1	-3.3	0.8	0.9	1.4	5.9	16.9

Bioassay records as filed in PubChem.
